This is a sample that favours compounds with a hit; in the whole collection about 2.1% have one here.
GSIS activator: GLuc luminescence reporter in INS-1E cells, primary screen for activators of glucose-dependent secretion of insulin; activation, % at 16.6 µM; actives 0.61% (n = 370,000); AID 743287; INS-1E GLuc reporter insulin secretion, 2-3 h;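 active = lowest replicate activation of at least 40%, so every replicate reaches that level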;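 note: 0% = median of neutral control wells and 100% = median of IBMX positive control wells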
NSD2 HMT inh: blocks human histone methyltransferase NSD2 | O96028 | NSD2 peptide methylation, AlphaScreen, 120 min | inhibition, % at 12.5 µM | actives 0.54% (n = 310,000) | AID 743445; in the data active = inhibition above about 50%
Env fusion inh: inhibitors of HIV Env-mediated cell fusion; HeLa-JRFL Env/CEM21 cell fusion, luciferase; inhibition, % at 12.3 µM; actives 1.1% (n = 360,000);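 active = mean replicate inhibition score of at least 50 and every replicate individually at or above 50; inconclusive = only one of the two criteria met; inactive = mean below 50 and not all replicates reaching 50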;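 note: 0% = plate neutral controls and 100% = maraviroc near 300 nM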
PGC1a acetyl inh: modulators of PGC1a acetylation; AID 651687; actives 0.17% (n = 350,000); inhibition, % at 15.6 µM; U2OS PGC1a acetylation, AlphaScreen anti-acetyl-lysine; with virally co-expressed GCN5 acetyltransferase;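 active = every replicate shows inhibition of at least 40%; inconclusive = mean inhibition at least 40% but some replicate below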;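 note: 0% = neutral control wells and 100% = positive control wells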
AF4-AF9 inh: blocks AF4 peptide binding to human AF9. P42568. inhibition, % at 10 µM. AID 651704. AlphaScreen, biotin-AF4 peptide binding to FLAG-AF9. actives 0.47% (n = 350,000);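 active = every replicate reaching a set inhibition limit, whatever the replicate mean, cut at about 25% in these data; inconclusive = mean inhibition reaches that limit but some replicates miss it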;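 note: 0% = plate neutral control median and 100% = total signal loss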
Target sequence (P42568 whole entry, looked up): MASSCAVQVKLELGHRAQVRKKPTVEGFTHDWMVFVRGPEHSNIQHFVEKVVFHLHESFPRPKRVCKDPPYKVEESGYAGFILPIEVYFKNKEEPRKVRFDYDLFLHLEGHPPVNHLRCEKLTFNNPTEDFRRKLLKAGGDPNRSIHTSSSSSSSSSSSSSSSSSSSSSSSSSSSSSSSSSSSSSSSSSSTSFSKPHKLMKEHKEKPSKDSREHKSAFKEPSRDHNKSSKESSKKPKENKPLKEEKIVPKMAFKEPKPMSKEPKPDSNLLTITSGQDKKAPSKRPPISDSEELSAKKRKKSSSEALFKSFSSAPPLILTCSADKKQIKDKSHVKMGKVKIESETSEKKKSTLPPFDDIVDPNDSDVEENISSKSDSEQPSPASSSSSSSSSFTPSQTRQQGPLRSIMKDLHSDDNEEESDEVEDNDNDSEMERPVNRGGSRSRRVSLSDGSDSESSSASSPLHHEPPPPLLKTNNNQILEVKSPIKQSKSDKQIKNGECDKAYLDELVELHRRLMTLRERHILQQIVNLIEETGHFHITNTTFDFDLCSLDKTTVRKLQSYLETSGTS
* hit, by the source's call; ? = inconclusive; / = no result given; [ ] = dose if it differs, or a comment.

SMILES	GSIS activator	NSD2 HMT inh	Env fusion inh	PGC1a acetyl inh	AF4-AF9 inh
O=C(C1CCCCC1)N1CC(=O)N2[C@H](CO)[C@H](c3ccc(Br)cc3)[C@@H]2C1	-1	/	/	24	-3
Cc1ccc(S(=O)(=O)N/N=C/c2cc(Br)ccc2O)cc1	-15	7	-36	-1	30*
CC(C)(C)c1ccc(Cn2nnc3c(=O)[nH]c(C4CCCN(C(=O)Cc5cccs5)C4)nc32)cc1 (centres undefined)	-36	2	63*	-5	/
Cc1ccc(C(=O)N2C(=O)c3cccc(N)c3C2=O)o1	14	-4	9	-5	-67
CCC12C(=O)C(CC)(C(c3ccccc3)=C1c1ccccc1)[C@@H]1C(=O)N(c3ccc(C)cc3)C(=O)C12 (some centres undefined)	1	-2	92*	/	3
CCCN(CC1CC1)C(=S)Nc1ccc(C(C)=O)cc1	1	0	-10	/	0
CO[C@@H]1CN(C)C(=O)c2ccc(NC(=O)c3ccccc3F)cc2OC[C@@H](C)N(C)C[C@H]1C	6	/	/	7	-4
C=CCn1c(SCC#N)nc2sc(CC)cc2c1=O	89*	0	13	-10	0
Cn1cccc1C(=O)OCC(=O)NCCCc1ccccc1	8	-2	15	3	1
Cc1cc(Cl)ccc1Oc1nc(-c2ccccc2)ncc1S(C)(=O)=O	150*	0	/	-5	/
O=C(CNC(=O)c1ccccc1Br)N/N=C\c1cc([N+](=O)[O-])cc(Br)c1O	-16	5	-30	0	-3
O=C(NCc1ccccc1)/C(NC(=O)c1ccccc1)=C(/Sc1ccccn1)c1ccccc1	/	-1	/	-1	/
C/C=C/c1ccc([C@H]2[C@@H](CO)N3C(=O)CN(C(=O)Nc4cccc(OC)c4)C[C@H]23)cc1	7	/	/	12	2
CCOc1cccc(-c2csc(C3COc4ccccc4O3)n2)c1 (centres undefined)	126*	-3	-8	/	/
COc1ccc(S(=O)(=O)Nc2ccc3c(c2)[C@@H]2C[C@@H](CC(=O)NCC4CC4)O[C@@H](CO)[C@@H]2O3)cc1	-4	/	-6[16.7 µM]	0	-11
NC(=O)c1ccc(NC(=O)C2COc3ccccc3O2)cc1 (centres undefined)	1	-1	10	-1	2
CCCC(=O)Nc1ccc2c(c1)C(=O)N(C)C[C@@H](OC)[C@@H](C)CN(C(=O)C1CCCC1)[C@H](C)CO2	20	/	22[16.7 µM]	8	-1
CCCCCC[N+](C)(C)CC/C=C1/c2ccccc2Sc2ccc(Cl)cc21	-3	6	8	-4	22
CC(=O)C1=C(C)N(Cc2ccc(Cl)cc2)C(=S)NC1c1ccc(Cl)cc1 (centres undefined)	-32	0	60*	/	/
COc1c(F)cc2[nH]c3c(c2c1F)CCNC3=O	32	/	65*	/	-2
C[C@@H]1CN([C@H](C)CO)C(=O)c2cccc(NS(=O)(=O)c3ccccc3)c2O[C@@H]1CN(C)Cc1ccc(Cl)c(Cl)c1	-9	/	81*[16.7 µM]	-8	6
O=C(O)C(O)Cc1c[nH]c2ccccc12 (centres undefined)	3	/	/	4	-1
N#CC1=C(S)N=C(N)C(c2nc(-c3ccccc3)cs2)C12CCCCC2 (centres undefined)	/	-1	/	-4	/
O=C(Nc1nc2cc3c(cc2s1)OCCO3)C1=COCCO1	-4	-1	64*	4	-1
COc1ccc(-c2nc(N)n[nH]2)cc1OC	7	33	/	-4	/
SMILES	GSIS activator	NSD2 HMT inh	Env fusion inh	PGC1a acetyl inh	AF4-AF9 inh
COc1cc(C(=O)NCC(=O)N/N=C/c2cccnc2)cc(OC)c1OC	2	-5	6	7	45*
Cc1nn(-c2nc3ccccc3[nH]2)c(=O)c2ccccc12	17	-4	72*	-9	-2
COc1ccccc1C(=O)Nc1ccc2c(c1)C(=O)N(C)C[C@@H](OC)[C@@H](C)CN(C(C)=O)[C@@H](C)CO2	7	/	-7[16.7 µM]	-12	3
CCN(CC)CC#CCC(C)(c1ccccc1)c1ccccc1	-20	33	65*	-38	/
N#CCc1nn(-c2ccc(Cl)cc2)c(N)c1C#N	-3	2	/	3	/
CCOC(=O)N1CCN(C(=O)COc2cccc3c2CCN(Cc2ccc(F)cc2)C3=O)CC1	-14	-2	57*	2	/
O=C(Nn1cnnc1)c1ccc([N+](=O)[O-])cc1Cl	-1	14	16	/	0
COc1ccc(CN(C)C[C@@H]2Oc3ccc(NS(=O)(=O)c4ccc(Cl)cc4)cc3CC(=O)N([C@H](C)CO)C[C@H]2C)cc1	-26	/	/	-6	3
CC(C)CC1NC(=O)N(CC(=O)N2CCN(S(=O)(=O)c3ccc4ccccc4c3)CC2)C1=O (centres undefined)	/	2	/	0	/
Cc1ccccc1S(=O)(=O)N1CC(=O)N2[C@@H](CO)[C@H](c3ccc(C#CCC4CCCC4)cc3)[C@@H]2C1	43*	/	/	-3	-1
COc1ccccc1NC(=O)N(C)C[C@@H]1OCc2ccccc2-c2c(n(C)c3ccccc23)C(=O)N([C@H](C)CO)C[C@@H]1C	-10	/	67*	5	5
CCC(=O)N(C)C[C@@H]1Oc2cc(-c3ccccc3)ccc2S(=O)(=O)N([C@@H](C)CO)C[C@H]1C	-4	/	-4[16.7 µM]	-4	1
O=C(CSc1nc2ccccc2c(=O)n1Cc1ccc(F)cc1)NCc1cccs1	8	0	62*	/	0
CCOC(=O)c1ccc(N2C(=O)Cc3ccccc3C2=O)cc1	-8	3	12	/	1
CN(C)c1ccc(C=NC(CO)C(O)c2ccc([N+](=O)[O-])cc2)cc1 (centres undefined)	-7	-3	8	/	5
CC1(c2nnc(-c3ccncc3)o2)CC(c2ccc(F)cc2)=NO1 (centres undefined)	-5	/	14	/	34*
N/C(=N\OC(=O)COc1ccc(Cl)cc1)c1cccnc1	-7	11	/	0	-3
CCn1cc(C(=O)OCC(=O)Nc2ccc(C(C)C)cc2)c(=O)c2ccc(C)nc21	17	-3	11	11	-1
COc1ccc(NC(=O)Nc2ccc3c(c2)C(=O)N([C@H](C)CO)C[C@H](C)[C@H](CN(C)CC2CCCCC2)OCCCC[C@@H](C)O3)cc1	-7	/	4[16.7 µM]	-7	-3
COc1ccc(S(=O)(=O)N(C)C[C@H]2Oc3ccc(NC(=O)Cn4cnnn4)cc3C(=O)N([C@H](C)CO)C[C@H]2C)cc1	27	/	-31[16.7 µM]	-3	-1
Cc1ccc2c(c1)CCCN2C(=O)c1ccc2c(c1)OCO2	54*	-3	/	/	/
CC(C)NC(=O)N[C@H]1CC[C@H](CCNC(=O)C2CCC2)O[C@H]1CO	7	/	-27[16.7 µM]	5	2
C[C@H](CO)N1C[C@H](C)[C@@H](CN(C)C(=O)[C@H](Cc2ccccc2)N(C)C)OCc2ccccc2-c2c(n(C)c3ccccc23)C1=O	5	/	60*[16.7 µM]	7	37*

From PubChem BioAssay
